Assay [1] is described as follows: qHTS RealTime-Glo MT Cell Viability Assay in HEK293 cells - 16 hour (AID 1224872). Also: top concentration of the series differs between compounds; nearly all actives have a fitted effect of over 50% in size. The method in brief:
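Tox21 10K qHTS, HEK293, 600 cells/well, RealTime-Glo reagent co-dispensed with cells; 5 h preincubation, compound by pintool, 37 C, luminescence at 0–40 h.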

The nature of assay [2]: qHTS RealTime-Glo MT Cell Viability Assay in HepG2 cells - 8 hour (AID 1224873). Also: nearly all actives have a fitted effect of over 55% in size. The method in brief:
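HepG2 cells (600/well) mixed with RealTime-Glo MT reagent, settled 5 h at 37 C/5% CO2 before compound addition. Nonlytic NanoLuc luminescence from viable-cell prosubstrate reduction read repeatedly during 40 h treatment at 37 C.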
(Quantitative high-throughput screening tests each substance at several concentrations.)

Assay [3] is described as follows: qHTS RealTime-Glo MT Cell Viability Assay in HEK293 cells - 40 hour (AID 1224874). Also: nearly all actives have a fitted effect of over 50% in size. Also: potency is read from the fitted curve at half-maximal effect. The settings on record: RealTime-Glo luminescence; max response: stronger effect = lower value. The method in brief:
(§1)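 Kinetic, non-lysing viability readout. Seed HEK293 (600/well) with reagent, incubate 5 h at 37 C/5% CO2, pin 23 nL compound in DMSO, incubate at 37 C, read luminescence at 0, 8, 16, 24, 32, 40 h.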

Assay [4] can be described thus: A CellTox Green Cytotoxicity Assay to monitor cytotoxicity in HEK293 cells - 24 hour (AID 1224875). Also: nearly all actives have a fitted effect of over 45% in size. Also: potency is read from the fitted curve at half-maximal effect. The method in brief:
(§2)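 Real-time, in one plate: 600 HEK293 cells/well with dead-cell DNA dye, pinned compound after 5 h, 37 C incubation over 40 h; viable cells give no appreciable fluorescence.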

A short description of assay [5]: A CellTox Green Cytotoxicity Assay to monitor cytotoxicity in HepG2 cells - 16 hour (AID 1224876). Also: nearly all actives have a fitted effect of over 45% in size. The method in brief: (§3)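 Cytotoxicity was tracked as dead-cell DNA fluorescence in HepG2 cells treated with test compounds at 37 C; each time-point value comes from one kinetic series spanning 0, 8, 16, 24, 32 and 40 h.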
Assay [6] can be described thus: qHTS RealTime-Glo MT Cell Viability Assay in HepG2 cells - 32 hour (AID 1224877). Also: nearly all actives have a fitted effect of over 55% in size. The method in brief: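 Cells + NanoLuc/prosubstrate dispensed (600 cells/well) → 5 h at 37 C/5% CO2 → compounds in DMSO transferred → 40 h incubation at 37 C, luminescence read at 0, 8, 16, 24, 32, 40 h.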
The nature of assay [7]: A CellTox Green Cytotoxicity Assay to monitor cytotoxicity in HepG2 cells - 24 hour (AID 1224878). Also: nearly all actives have a fitted effect of over 45% in size. The method in brief:
as §3

Assay [8] is described as follows: A CellTox Green Cytotoxicity Assay to monitor cytotoxicity in HepG2 cells - 40 hour (AID 1224879). Also: nearly all actives have a fitted effect of over 40% in size. Also: potency is read from the fitted curve at half-maximal effect. The method in brief: as §3
A short description of assay [9]: qHTS RealTime-Glo MT Cell Viability Assay in HEK293 cells - 0 hour (AID 1224880). Also: top concentration of the series differs between compounds; nearly all actives have a fitted effect of over 45% in size. The method in brief:
as §1

The nature of assay [10]: A CellTox Green Cytotoxicity Assay to monitor cytotoxicity in HEK293 cells - 32 hour (AID 1224881). Also: nearly all actives have a fitted effect of over 40% in size. Also: potency is read from the fitted curve at half-maximal effect. The method in brief: as §2

Each structure is given as a SMILES string. Values joined by “and” are separate entries in the source; they are usually repeats but may differ in a detail not shown here. Identical values can stand only once. Inconclusive results are not listed. Some compounds were tested as several samples or in several runs, with calls that do not always agree. Active and inactive are the calls of the source. Calls follow the shape of the dose curve; as a rule, active = well fitted curve in the direction sought with a large enough effect in the repeat runs; inconclusive = weak or mixed curves; inactive = no such curve, though single readings can be large; an effect the other way counts as inactive or inconclusive.
% is scaled to controls: 0 for no effect and ±100 for the full control effect.

Turning to `Cc1cccc(O)c1C`, the Potency entry in [1], in assay [2], in assay [4], in [5], in assay [6] and in [7] was “inactive” each time. Also, the Potency result in [8], in [9] and in [10] was “inactive” in each case. The max response in [3] is -0.0816% (inactive) and -5.42% (inactive).
`Nc1nc(=S)c2[nH]cnc2[nH]1`: the Potency result in [1], in assay [2], in [4], in assay [5], in assay [6] and in assay [7] was “inactive” in each case. Also, the Potency entry in assay [8], in [9] and in [10] was “inactive” each time. Moreover, in assay [3], the Potency is 21.3 µM (active) and 19.5 µM (active) and 26.8 µM (active).
With `CCCCN(CCO)CCCC`, the Potency result in [1], in assay [2], in assay [4], in assay [5], in [6] and in assay [7] was “inactive” throughout. Further, the Potency entry in [8], in assay [9] and in assay [10] was “inactive” in each case. Also, the max response in assay [3] is 2.9% (inactive).
For the compound `C=C(C)C1CC=C(C)C(OC(C)=O)C1` (stereo not given), the Potency entry in assay [1], in assay [2], in [4], in assay [5], in assay [6] and in assay [7] was “inactive” in each case. Besides, the Potency entry in [8], in assay [9] and in assay [10] was “inactive” throughout. Also, the max response in assay [3] was -4.93% (inactive) and 11% (inactive).
Take `O=C(O)c1cccc(C(=O)O)c1`: the Potency result in assay [1], in assay [2], in [4], in assay [5], in assay [6] and in assay [7] was “inactive” throughout. Also, the Potency entry in assay [8], in assay [9] and in assay [10] was “inactive” in each case. Besides, in [3], the max response was 5.05% (inactive) and -3.16% (inactive).
`CC(=O)CC(C)=O`: the Potency entry in assay [1], in assay [2], in assay [4], in assay [5], in [6] and in assay [7] was “inactive” in each case. Also, the Potency result in assay [8], in [9] and in [10] was “inactive” throughout. For the same compound, in [3], the max response was -5.33% (inactive).
Regarding `O=C(O)CP(=O)(O)O`, the Potency entry in [1], in assay [2], in assay [4], in [5], in [6] and in [7] was “inactive” each time. Besides, the Potency entry in [8], in [9] and in [10] was “inactive” each time. For the same compound, the max response in assay [3] was -6.08% (inactive).
`O=C1NCC2(CCN(CCc3ccccc3)CC2)O1`: the Potency result in assay [1], in assay [2], in [4], in [5], in assay [6] and in assay [7] was “inactive” each time. For the same compound, the Potency result in [8], in assay [9] and in assay [10] was “inactive” in each case. For the same compound, the max response in [3] was 2.88% (inactive).
`CCn1cc(C(=O)O)c(=O)c2cc(F)c(N3CCNC(C)C3)c(F)c21` (stereo not given): the Potency result in assay [1], in assay [2], in assay [4], in [5], in [6] and in assay [7] was “inactive” throughout. The Potency result in [8], in assay [9] and in assay [10] was “inactive” in each case. The max response in [3] is 14.9% (inactive).
`O=C(O)CCc1ccccc1`: the Potency result in assay [1], in assay [2], in assay [4], in [5], in assay [6] and in assay [7] was “inactive” throughout. The Potency result in [8], in assay [9] and in assay [10] was “inactive” in each case. In addition, the max response in assay [3] is 3.43% (inactive).
`CC[C@]1(O)C[C@@H]2CN(CCc3c([nH]c4ccccc34)[C@@](C(=O)OC)(c3cc4c(cc3OC)N(C)[C@H]3[C@@](O)(C(=O)OC)[C@H](OC(C)=O)[C@]5(CC)C=CCN6CC[C@]43[C@@H]65)C2)C1`: the Potency entry in assay [1], in assay [2], in [4], in assay [5], in assay [6] and in assay [7] was “inactive” in each case. In addition, the Potency entry in [8], in assay [9] and in assay [10] was “inactive” each time. Further, in assay [3], the Potency was 15.1 nM (active) and 5.4 nM (active).
Turning to `CCc1cc(C(C)(C)C)c(O)c(C(C)(C)C)c1`, the Potency entry in assay [1], in assay [2], in assay [5], in [6], in assay [7] and in [8] was “inactive” throughout. Besides, the Potency entry in [9] is “inactive”. In addition, the max response in assay [3] was 1.58% (inactive) and -10.1% (inactive). Also, the Potency in assay [4] and in assay [10] was 21.9 µM (active) in each case.
Regarding `CC(=O)OCC1=C(C(=O)O)N2C(=O)[C@@H](NC(=O)Cc3cccs3)[C@H]2SC1`, the Potency entry in assay [1], in assay [2], in assay [4], in [5], in [6] and in assay [7] was “inactive” in each case. The Potency entry in assay [8], in assay [9] and in assay [10] was “inactive” in each case. Also, the max response in assay [3] was 6.98% (inactive).
As to `Cc1cccc([N+](=O)[O-])c1C(=O)O`, the Potency result in assay [1], in assay [2], in assay [4], in assay [5], in assay [6] and in assay [7] was “inactive” in each case. Also, the Potency result in [8], in [9] and in [10] was “inactive” throughout. For the same compound, in [3], the max response was -0.164% (inactive).
Regarding `C=C(C)C(=O)O`, the Potency entry in assay [1], in assay [2], in [4], in assay [5], in [6] and in [7] was “inactive” throughout. Further, the Potency entry in [8], in assay [9] and in assay [10] was “inactive” throughout. In addition, the max response in assay [3] is -0.401% (inactive) and 9.57% (inactive).
With `CCN1CCCC1CNC(=O)c1cc(S(=O)(=O)CC)c(N)cc1OC` (stereo not given), the Potency result in assay [1], in assay [2], in assay [4], in [5], in assay [6] and in assay [7] was “inactive” in each case. Moreover, the Potency result in [8], in assay [9] and in assay [10] was “inactive” each time. For the same compound, the max response in [3] was 2.04% (inactive).
For `CCC(CO)(CO)COCC(CC)(CO)CO`, the Potency entry in assay [1], in [2], in [4], in assay [5], in assay [6] and in assay [7] was “inactive” each time. Moreover, the Potency result in assay [8], in assay [9] and in assay [10] was “inactive” each time. For the same compound, in assay [3], the max response is -1.05% (inactive).
For `CCCN[C@H]1CCc2nc(N)sc2C1`, the Potency result in assay [1], in assay [2], in assay [4], in assay [5], in [6] and in assay [7] was “inactive” throughout. Also, the Potency entry in assay [8], in assay [9] and in assay [10] was “inactive” each time. In addition, the max response in [3] was -11% (inactive).
As for `c1ccc2cc3c(ccc4ccccc43)cc2c1`, the Potency result in assay [1], in assay [2], in [4], in assay [5], in [6] and in assay [7] was “inactive” throughout. Further, the Potency result in [9] and in assay [10] was “inactive” each time. Besides, in assay [3], the max response was 0.679% (inactive). In assay [8], the Potency was 21.9 µM (active) and inactive.

(Values after PubChem BioAssay (Tox21).)
